Bioassay records: PubChem BioAssay, Broad Institute
Many of the other results were omitted from the sample, so hits are more common in it than they were.
BL2 CD40 inh: CD40 pathway inhibition in BL2 cells. BL2 NF-kB luciferase reporter, CD40L-induced, 4 h. inhibition, % at 10 µM. actives 0.94% (n = 83,000). AID 1053188;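 active = mean inhibition of at least 50% with a set share of replicates also reaching that level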;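 note: 0% = neutral control wells and 100% = IKK inhibitor VII at 50 µM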
An asterisk follows results filed as active; + = active, no number; [ ] = another dose, or the depositor's remark.

SMILES	BL2 CD40 inh
CCOC(=O)N(C)C[C@H]1OCc2ccccc2-c2ccccc2C(=O)N([C@@H](C)CO)C[C@@H]1C	-12
CC1(C)CC(NCc2ccncc2)CC(C)(C)N1	5
CC(C)NC(=O)Nc1ccc2c(c1)CC(=O)N(C)C[C@@H](C)[C@@H](CN(C)C(=O)NC(C)C)O2	14
CC(=O)NC[C@H]1[C@H](c2ccc(-c3cccnc3)cc2)[C@H](CO)N1C(=O)C1CCC1	2[25 µM]
COc1ccc(S(=O)(=O)N(C)C[C@H]2Oc3ccc(NC(=O)Nc4ccc(C(F)(F)F)cc4)cc3C(=O)N([C@H](C)CO)C[C@H]2C)cc1	66*[25 µM]
COC(=O)C[C@](O)(CCCC(C)(C)O)C(=O)O[C@@H]1C(OC)=C[C@]23CCCN2CCc2cc4c(cc2[C@H]13)OCO4	92*[25 µM]
COc1cccc(Nc2nc(-c3ccc4c(c3)OCCO4)cs2)c1	-94
COc1ccc(CNC(=O)C[C@H]2C=C[C@@H](NC(=O)c3cccc(F)c3)[C@@H](CO)O2)cc1	-7[25 µM]
CN(C)C(=O)c1cccc(-c2ccc3c(c2)[C@@H]2[C@@H](CCN2C(=O)C2CC2)[C@@H](CO)N3)c1	0
N#Cc1cccc(-c2ccc3c(c2)[C@@H]2[C@@H](CCN2C(=O)CN2CCOCC2)[C@@H](CO)N3)c1	+[25 µM]
O=C(C1CCCC1)N1CC(=O)N2[C@H](CO)[C@@H](c3ccc(-c4ccccc4F)cc3)[C@@H]2C1	2
COc1ccc(/C=N\n2nnc3ccccc32)cc1	58*
COC(=O)c1c(C(=O)OC)c(C)n(Cc2ccco2)c1C	11
CC(C)C[C@@H](C=O)NC(=O)[C@H](CC(C)C)NC(=O)[C@H](CC(C)C)NC(=O)OCc1ccccc1	64*[25 µM]
Oc1ccc2ccccc2c1CNc1cnc2ccccc2c1	54*
Cc1ccc(NC(=O)CNC(=O)c2cccc(Cl)c2)nc1	66*
O=C(C[C@H]1C[C@@H]2c3cc(NC(=O)Nc4ccccc4F)ccc3O[C@@H]2[C@H](CO)O1)NCCc1ccccc1	-7[25 µM]
C[C@H](CO)N1C[C@H](C)[C@H](CN(C)Cc2ccc(-c3ccccc3)cc2)OCc2ccccc2-c2ccccc2C1=O	6
O=C(Cc1ccccc1)N1C[C@H]2[C@@H](c3ccccc31)[C@@H](CO)N2C(=O)C1CCCC1	12
C[C@@H]1CN([C@@H](C)CO)C(=O)c2ccccc2-c2ccccc2CO[C@@H]1CN(C)S(=O)(=O)c1ccccc1F	-8
C[C@@H]1CN([C@H](C)CO)C(=O)c2cc(NC(=O)Nc3cccc4ccccc34)ccc2O[C@@H](C)CCCCO[C@@H]1CN(C)Cc1ccc(C(F)(F)F)cc1	32[25 µM]
CC=Cc1ccc2n(c1=O)C[C@@H]1[C@@H](CO)[C@H](C(=O)NC3Cc4ccccc4C3)N(CC3CC3)[C@H]21 (mixture of isomers)	14[25 µM]
COc1ccc2c3c(n(C)c2c1)[C@H](CO)N(Cc1cccc(F)c1)CC31CCN(C(=O)Cc2ccccc2)CC1	42[25 µM]
O=C(Nc1ccccn1)c1ccc(S(=O)(=O)N2CCCC2)cc1	-57
Cn1c(SSc2ccc(-c3cccnc3)n2C)ccc1-c1cccnc1	48*
SMILES	BL2 CD40 inh
OC(CNc1ccnc2cc(Cl)ccc12)CNC1CCCCC1 (centres undefined)	-8
C/C=C/c1ccc(C2[C@@H]3CN(C(=O)Nc4ccccc4F)C[C@H]2N3)cc1 (some centres undefined)	-4[25 µM]
O=C(Nc1nc(-c2ccc3c(c2)OCCO3)cs1)c1ccco1	-5
N#C[C@@H]1[C@H](c2ccc(-c3cccc(F)c3)cc2)[C@H](CO)N1C(=O)NC1CCCC1	22[25 µM]
C/C=C/c1ccc([C@H]2[C@@H](CO)N[C@@H]2CNC(=O)C2CC2)cc1	-5[25 µM]
CC12CN3CC(C)(CN(C1)C3c1ccc([N+](=O)[O-])o1)C2 (centres undefined)	-5
CC(C)NC(=O)N(C)C[C@H]1Oc2ccc(N(C)C)cc2CC(=O)N(C)C[C@H]1C	0
N#Cc1cccc(-c2ccc(C3[C@@H]4CN(S(=O)(=O)c5ccccc5)C[C@H]3N4)cc2)c1 (some centres undefined)	-5
C[C@H](CO)N1C[C@H](C)[C@H](CN(C)C(=O)CCN(C)C)OCc2ccccc2-c2ccccc2C1=O	-11
CC(C)Cc1ccc(CN2CCCC(NC(=O)CCN3CCCCC3=O)C2)cc1 (centres undefined)	3
CC1CCCC=CC2CC(OC(=O)CN(C)C)CC2C(O)C=CC(=O)O1 (centres undefined)	83*
CN1C(=O)c2cc(NC(=O)C3CC3)ccc2OC[C@H]2O[C@@H](CC(=O)O)CC[C@@H]21	7
Cc1ccccc1OCC(=O)Nc1ccc2c(c1)C(=O)c1ccccc1C2=O	-9
CCCNC(=O)[C@@H]1[C@@H](CO)[C@@H]2Cn3c(ccc(-c4cccnc4)c3=O)[C@@H]2N1C(=O)c1ccccc1F	-9[25 µM]
CC=Cc1cc2c(c(=O)o1)C(=O)C(O)C(C)O2 (centres undefined)	41*
CC1Cc2ccccc2N1C(=O)c1cnc2n(c1=O)CCS2 (centres undefined)	1
N#C[C@@H]1[C@H](c2ccc(C#Cc3ccccc3F)cc2)[C@@H](CO)N1C(=O)C1CC1	86*[25 µM]
O=C1CC(c2ccco2)Sc2nc3ccccc3n21 (centres undefined)	-124
CCC(C)NS(=O)(=O)c1ccc(NC(C)=O)cc1 (centres undefined)	8
c1ccc(CCc2ccccc2-c2nc(-c3ccccn3)no2)cc1	11
CC(=O)N1[C@H](C(=O)NCc2ccccc2Cl)[C@@H](CO)[C@@H]2Cn3c(ccc(-c4cncnc4)c3=O)[C@@H]21	-2[25 µM]
C[C@H]1CN(C)C(=O)Cc2ccccc2O[C@@H]1CN(C)C(=O)OC(C)(C)C	11
Cc1ccccc1-c1ccc([C@@H]2[C@H]3CN(C(=O)c4ccncc4)CC(=O)N3[C@H]2CO)cc1	-9[25 µM]
O=C(c1ccc(-c2ccc([N+](=O)[O-])cc2)o1)N1CCCC(C(F)(F)F)C1 (centres undefined)	61*
Cc1cc(N)c2ccccc2n1	3
SMILES	BL2 CD40 inh
CCCNC(=O)N1[C@@H](C#N)[C@H](c2ccc(-c3cccc(OC)c3)cc2)[C@@H]1CO	51*[25 µM]
O=C(NC1CCCCC1)N1CC(=O)N2[C@H](C1)[C@H](c1ccc(-c3cccnc3)cc1)[C@@H]2CO	3
O=C1OC(OC(=O)c2cccnc2Nc2cccc(C(F)(F)F)c2)c2ccccc21 (centres undefined)	85*[25 µM]
CN1C(=O)c2cc(NC(=O)c3cccc(Cl)c3)ccc2OC[C@H]2O[C@@H](CC(=O)NC3CCCCC3)CC[C@H]21	18[25 µM]
COc1ccc(-c2cc(C(=O)N3CC(C)CC(C)C3)c3ccccc3n2)cc1 (centres undefined)	-13
CN(C)C(=O)[C@@H]1[C@@H](CO)[C@@H]2Cn3c(cccc3=O)[C@@H]2N1C(=O)C1CCCC1	3
CC12C(=O)OC(=O)C1(C)C1CCC2O1 (centres undefined)	74*[25 µM]
C/C=C/c1ccc([C@@H]2[C@H]3CN(C(=O)Nc4cccc(OC)c4)CC(=O)N3[C@H]2CO)cc1	15[25 µM]
N#C[C@@H]1[C@@H](c2ccccc2)[C@H](CO)N1S(=O)(=O)Cc1ccccc1	13
C[C@@H]1CN([C@H](C)CO)C(=O)c2c(c3ccccc3n2C)-c2ccccc2CO[C@@H]1CN(C)C(=O)c1cc(Cl)cc(Cl)c1	60*[25 µM]
CN(C)CC(=O)N1[C@@H]2Cn3c(ccc(-c4cccnc4)c3=O)[C@H]1[C@@H](C(=O)NC1CCCC1)[C@@H]2CO	-5[25 µM]
c1ccc(-c2nc(NCCCn3ccnc3)c3ccccc3n2)cc1	18
